From PubChem BioAssay (NCATS)
Records with an inconclusive call do not appear. The source made the active and inactive calls. Unless noted, calls follow the shape of the dose curve; as a rule, active = well fitted curve in the direction sought with a large enough effect; inconclusive = small, poorly fitted or top-dose-only effect, or another doubt; inactive = no such curve, though single readings can be large; an effect the other way counts as inactive or inconclusive.

What was measured:
[1] = target: DNA polymerase III PolC-type (Bacillus subtilis (strain 168)) (UniProt P13267); assay: qHTS Validation Assay for the Inhibitors of DNA Replication in Gram-Positive Bacteria (AID 485295);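 also: reconstituted holoenzyme with PolC plus beta clamp SSB and primase; PicoGreen fluorescence of double-stranded DNA made on primed circular M13 template; series mostly up to about 57 µM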
Procedure, shortened: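 Double-stranded DNA product detected by PicoGreen fluorescence after EDTA quench. Compound incubated with B. subtilis holoenzyme (PolC, beta subunit, SSB, primase) before substrate addition; primed replication of M13Gori with dNTPs and NTPs at room temperature; DMSO defines 0% inhibition.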

[2] = target: Tumor susceptibility gene 101 protein (Homo sapiens) (UniProt Q99816); assay: qHTS Validation Assay for Iinhibitors of HIV-1 Budding by Blocking the Interaction of PTAP/TSG101 (AID 485342; calls by dose curve)
Procedure, shortened: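 Fluorescence polarization of 50 nM FITC-PTAP peptide bound to 10 uM Tsg101 binding domain was read after 20 min room-temperature incubation with compounds, in 10 mM HEPES pH 7.5, 0.15 M NaCl, 0.01% Tween 20.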

[3] = qHTS Validation Assay to Find Inhibitors of Chronic Active B-Cell Receptor Signaling (AID 485345; active = well fitted curve in the direction sought with a large enough effect in the main read-out, with a control signal flat, not every such curve was filed as active)
Procedure, shortened: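 TMD8 ABC-DLBCL cells with dox-inducible green luciferase–IκBα fusion and red native luciferase; compounds 46 uM–3 nM, 4 h at 37C with doxycycline in 0.5% FBS IMDM. Green/red ratio normalized to basal and 10 uM MG-132.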

[4] = Quantitative high throughput screen for delayed death inhibitors of the malarial parasite plastid, 96 hour incubation (AID 488745); also: nearly all actives have a fitted effect of over 70% in size; also: potency is read from the fitted curve at half-maximal effect
Procedure, shortened: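 Infected erythrocytes were added to compound in Albumax-supplemented RPMI 1640 at 0.1% parasitemia and 2% hematocrit (final), incubated 96 h at 37 C under 5% CO2, then luciferase reagent was added and luminescence measured.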

[5] = Quantitative high throughput screen for delayed death inhibitors of the malarial parasite plastid, 48 hour incubation (AID 488752); also: nearly all actives have a fitted effect of over 65% in size; also: potency is read from the fitted curve at half-maximal effect
Procedure, shortened: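 Readout is firefly luciferase luminescence from a reporter integrated into the parasite genome, with lower signal taken as inhibited growth. Infected red cells (0.1% parasitemia, 2% hematocrit final) are cultured with compound for one 48 h cycle at 37 C.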

[6] = target: Thioredoxin reductase 1, cytoplasmic (Rattus norvegicus) (UniProt O89049); assay: qHTS Assay for Substrates of Mammalian Selenoprotein Thioredoxin Reductase 1 (TrxR1) (AID 488772);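 also: NADPH fluorescence in the first read after selenite addition and not the 8 min delta; series mostly up to about 57 µM; a drop in NADPH fluorescence below the no-compound background marks a TrxR1 substrate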
Procedure, shortened: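 Quantitative HTS in Tris-HCl buffer at pH 7.5 with EDTA and Tween-20, using rat TrxR1, 400 uM NADPH and 400 uM selenite (final). A fall in initial NADPH fluorescence relative to background marked substrate behaviour.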

[7] = target: Thioredoxin reductase 1, cytoplasmic (Rattus norvegicus) (UniProt O89049); assay: qHTS Assay for Inhibitors of Mammalian Selenoprotein Thioredoxin Reductase 1 (TrxR1) (AID 488773); conditions: Potency: inhibition;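 also: drop in NADPH fluorescence over an 8 min run after selenite addition; series mostly up to about 57 µM; nearly all actives have a fitted effect of over 40% in size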
Procedure, shortened: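 Steps: enzyme (90 nM) plus NADPH (400 uM final), 5 min at ~22 deg C; compound added, 15 min; selenite (400 uM final) added; fluorescence followed for 8 min. Concentration-response curves derived from the normalized delta values.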

[8] = target: Flap endonuclease 1 (Homo sapiens) (UniProt P39748); assay: qHTS Validation Assay for the Inhibitors of Human Flap endonuclease 1 (FEN1) (AID 488816)
Procedure, shortened: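 FEN1, dispensed as a 10 nM reagent, was preincubated with pin-transferred compounds for 15 min at room temperature before substrate was added (50 nM final). Plates were read at 0 and 15 min, and a four-parameter Hill equation was fitted to the concentration-response data.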

[9] = target: Chromobox protein homolog 1 (Homo sapiens) (UniProt P83916); assay: qHTS Validation Assay for Inhibitors of HP1-beta Chromodomain Interactions with Methylated Histone Tails (AID 488953); also: nearly all actives have a fitted effect of over 50% in size; also: potency is read from the fitted curve at half-maximal effect
Procedure, shortened: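 50 nM HP1-beta + 50 nM biotin-H3(1-18)K9me3, PBS pH 7.4, 0.01% Tween-20, 30 min RT; compound added, 30 min RT; AlphaScreen beads 10 ug/mL final, 30 min dark; luminescence read.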

[10] = target: Methanococcus maripaludis chaperonin (MmCpn) (UniProt Q6LX38); assay: High-Throughput Screening for Modulators of Cytosolic Chaperonin Activity: MmCpn Primary Screen (AID 488978);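 also: 50 nM MmCpn enzyme hydrolysing 30 µM ATP at 37 °C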
Procedure, shortened: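 ATPase activity of 50 nM MmCpn was assayed with 30 uM ATP, 10 minutes at 37C, after a 5 min compound preincubation at room temperature. ADP production was read as HTRF emission at 590 and 665 nm.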

[11] = target: Transient receptor potential cation channel subfamily V member 1 (Homo sapiens) (UniProt Q8NER1); assay: HTS Assay for Compounds that Act as Enhancers of the Vanilloid Receptor 1 (AID 488979)
Procedure, shortened: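 TRPV1-expressing cells loaded with Fluo-8 calcium dye; compounds added and calcium influx read kinetically for 3 min (agonist phase), then capsaicin at EC20 added and read 2 min more for enhancement. Fluorescence ex 480/em 520 nm.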

[12] = target: Thyrotropin receptor (Homo sapiens) (UniProt P16473); assay: qHTS Assay for Antagonists of the Thyroid Stimulating Hormone Receptor (AID 488980); also: series mostly up to about 58 µM
Procedure, shortened: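 Inhibition of cAMP raised by EC80 TSH (4 nM final) was read by HTRF, with lysate cAMP competing against cAMP-d2 for cryptate antibody after 30 min at room temperature. The cells were transfected HEK293 held in phosphodiesterase inhibitor RO 20-1724 at 70 uM.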

[13] = target: D(1A) dopamine receptor (Homo sapiens) (UniProt P21728); assay: HTS Assay for Allosteric Agonists of the Human D1 Dopamine Receptor: Primary Screen for Agonists (AID 488981)
Procedure, shortened: (§1)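 Tetracycline-induced HEK293 T-REx cells force-coupled to calcium signalling were incubated overnight at 30 C and dye-loaded at room temperature. Calcium flux over 180 s after compound addition flagged agonists; a further 180 s read after EC20 dopamine flagged potentiators.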

[14] = target: D(1A) dopamine receptor (Homo sapiens) (UniProt P21728); assay: HTS Assay for Allosteric Agonists of the Human D1 Dopamine Receptor: Primary Screen for Potentiators (AID 488982)
Procedure, shortened: as §1

[15] = target: D(1A) dopamine receptor (Homo sapiens) (UniProt P21728); assay: HTS Assay for Allosteric Agonists of the Human D1 Dopamine Receptor: Primary Screen for Antagonists (AID 488983);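 also: calcium flux response to an EC80 dopamine challenge measured with no-wash dye; nearly all actives have a fitted effect of over 65% in size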
Procedure, shortened: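 Cells are induced with tetracycline and incubated overnight at 30 C, then loaded with calcium dye for 30 to 90 minutes at room temperature. Compound addition is followed by a 180 s read, then an EC80 dopamine addition and another 180 s read.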

[16] = target: ATP-dependent 6-phosphofructokinase (Trypanosoma brucei brucei) (UniProt O15648); assay: qHTS Assay to Find Inhibitors of T. brucei phosphofructokinase: hit validation (AID 492961);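 also: luminescence reports ADP formed as PFK phosphorylates fructose-6-phosphate with ATP; series mostly up to about 51 µM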
Procedure, shortened: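 Percent activity derived from corrected luminescence, normalized between 0x and 1x enzyme controls, then fitted to concentration-response curves. Conditions: 1.25 nM PFK, 0.1 mM ATP, 0.5 mM F6P, 45 min RT.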

[17] = Validation screen for small molecules that induce genotoxicity in human embryonic kidney (HEK293T) cells expressing luciferase-tagged ELG1 (AID 493106)
Procedure, shortened: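 Luminescence from an ELG1-luciferase fusion serves as the read-out, rising when genetic stress elevates ELG1 protein. HEK293T reporter cells (2,000 per well) received 23 nL compound, incubated 16 hr at 37 °C, then ONE-Glo for 30 min at room temperature.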

[18] = target: Beta-2 adrenergic receptor (Homo sapiens) (UniProt P07550); assay: qHTS validation assay of beta-arrestin-biased ligands of beta2-adrenergic receptor (AID 485366)
Procedure, shortened: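 Values derive from curve-fitted %Activity of a luminescent beta-arrestin recruitment reporter; compounds tested up to 46 microM on Tango cells for 18 hr at 37 degrees C, 5% CO2.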

[19] = target: ATP-dependent 6-phosphofructokinase (Trypanosoma brucei brucei) (UniProt O15648); assay: qHTS Validation Assay to Find Inhibitors of T. brucei phosphofructokinase (AID 485368); conditions: outcome: dose series up to 57.5 µM
Procedure, shortened: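 Enzyme reaction in triethanolamine buffer pH 8.0 with 5 mM MgCl2, 0.01% Tween20 and 0.1% BSA; PFK 1.25 nM, F6P 0.5 mM, ATP 0.1 mM, 45 min RT. ADP quantified by ADP-Glo.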

[20] = target: M-phase phosphoprotein 8 (Homo sapiens) (UniProt Q99549); assay: qHTS Validation Assay for Inhibitors for MPP8 Chromodomain Interactions with Methylated Histone Tails (AID 488949);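 also: AlphaScreen signal from MPP8 chromodomain bound to biotinylated H3K9me3 peptide; top concentration of the series differs between compounds; nearly all actives have a fitted effect of over 55% in size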
Procedure, shortened: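 AlphaScreen proximity signal from streptavidin donor and Ni-chelate acceptor beads (10 ug/mL each) reported binding of MPP8 to trimethyl-K9 H3(1-18) peptide, both at 50 nM. The complex formed 30 min before a 30 min compound exposure at room temperature, in PBS pH 7.4.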

Measured: Potency

Sequence of ATP-dependent 6-phosphofructokinase (Trypanosoma brucei brucei) (O15648 whole entry, looked up): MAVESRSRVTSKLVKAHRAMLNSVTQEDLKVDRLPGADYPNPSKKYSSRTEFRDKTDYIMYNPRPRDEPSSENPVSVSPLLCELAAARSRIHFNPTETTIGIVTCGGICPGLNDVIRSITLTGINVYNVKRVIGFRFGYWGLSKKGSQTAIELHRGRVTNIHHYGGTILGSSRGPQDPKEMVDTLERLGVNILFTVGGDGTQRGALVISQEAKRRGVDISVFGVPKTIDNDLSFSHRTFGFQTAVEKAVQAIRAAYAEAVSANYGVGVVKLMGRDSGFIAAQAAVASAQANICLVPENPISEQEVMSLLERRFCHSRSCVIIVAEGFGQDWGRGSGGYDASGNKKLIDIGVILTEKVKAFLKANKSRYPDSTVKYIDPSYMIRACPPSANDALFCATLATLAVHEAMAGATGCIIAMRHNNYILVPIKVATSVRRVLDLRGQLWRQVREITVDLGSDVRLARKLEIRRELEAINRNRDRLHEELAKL
Sequence of Transient receptor potential cation channel subfamily V member 1 (Homo sapiens) (Q8NER1 whole entry, looked up): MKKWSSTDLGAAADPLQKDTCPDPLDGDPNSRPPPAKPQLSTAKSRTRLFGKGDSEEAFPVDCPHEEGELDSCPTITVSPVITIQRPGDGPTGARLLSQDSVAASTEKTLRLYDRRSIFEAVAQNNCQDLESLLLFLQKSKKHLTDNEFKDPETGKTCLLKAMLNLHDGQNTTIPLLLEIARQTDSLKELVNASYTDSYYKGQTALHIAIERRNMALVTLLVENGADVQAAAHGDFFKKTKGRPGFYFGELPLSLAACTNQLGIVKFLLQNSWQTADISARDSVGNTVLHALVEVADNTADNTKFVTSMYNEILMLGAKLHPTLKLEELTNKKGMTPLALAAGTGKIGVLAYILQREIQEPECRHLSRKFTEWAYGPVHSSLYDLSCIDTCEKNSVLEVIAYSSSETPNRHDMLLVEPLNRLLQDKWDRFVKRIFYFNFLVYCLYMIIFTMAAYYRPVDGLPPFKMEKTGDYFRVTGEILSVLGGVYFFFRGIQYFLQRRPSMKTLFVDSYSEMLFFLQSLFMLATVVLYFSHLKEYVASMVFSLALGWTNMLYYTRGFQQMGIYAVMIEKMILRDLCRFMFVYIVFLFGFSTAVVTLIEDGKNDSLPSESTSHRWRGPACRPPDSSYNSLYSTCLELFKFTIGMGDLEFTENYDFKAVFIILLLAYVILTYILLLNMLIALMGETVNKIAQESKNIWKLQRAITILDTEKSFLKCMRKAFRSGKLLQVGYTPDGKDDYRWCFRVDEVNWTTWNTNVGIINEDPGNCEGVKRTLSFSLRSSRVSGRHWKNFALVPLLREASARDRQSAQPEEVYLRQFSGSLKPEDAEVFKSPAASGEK
Sequence of Thyrotropin receptor (Homo sapiens) (P16473 whole entry, looked up): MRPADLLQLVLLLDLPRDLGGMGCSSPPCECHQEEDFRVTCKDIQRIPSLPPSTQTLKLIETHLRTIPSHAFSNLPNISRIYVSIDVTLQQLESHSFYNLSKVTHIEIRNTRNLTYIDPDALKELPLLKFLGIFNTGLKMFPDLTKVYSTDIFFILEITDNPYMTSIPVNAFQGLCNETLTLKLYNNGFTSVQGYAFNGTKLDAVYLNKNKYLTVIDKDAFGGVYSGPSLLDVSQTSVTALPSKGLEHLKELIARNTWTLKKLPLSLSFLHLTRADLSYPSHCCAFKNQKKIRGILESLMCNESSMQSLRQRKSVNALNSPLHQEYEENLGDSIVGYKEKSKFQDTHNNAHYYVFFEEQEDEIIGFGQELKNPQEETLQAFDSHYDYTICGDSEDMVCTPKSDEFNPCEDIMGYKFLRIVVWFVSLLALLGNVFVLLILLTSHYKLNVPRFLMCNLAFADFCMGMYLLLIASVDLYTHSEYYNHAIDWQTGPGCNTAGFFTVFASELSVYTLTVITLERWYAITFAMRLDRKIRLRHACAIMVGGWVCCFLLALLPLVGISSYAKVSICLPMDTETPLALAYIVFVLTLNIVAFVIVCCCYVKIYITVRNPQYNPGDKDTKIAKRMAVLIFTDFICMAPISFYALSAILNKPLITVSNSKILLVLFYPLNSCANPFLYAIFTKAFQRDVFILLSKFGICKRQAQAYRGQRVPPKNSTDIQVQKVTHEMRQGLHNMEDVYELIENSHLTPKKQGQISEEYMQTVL
Sequence of D(1A) dopamine receptor (Homo sapiens) (P21728 whole entry, looked up): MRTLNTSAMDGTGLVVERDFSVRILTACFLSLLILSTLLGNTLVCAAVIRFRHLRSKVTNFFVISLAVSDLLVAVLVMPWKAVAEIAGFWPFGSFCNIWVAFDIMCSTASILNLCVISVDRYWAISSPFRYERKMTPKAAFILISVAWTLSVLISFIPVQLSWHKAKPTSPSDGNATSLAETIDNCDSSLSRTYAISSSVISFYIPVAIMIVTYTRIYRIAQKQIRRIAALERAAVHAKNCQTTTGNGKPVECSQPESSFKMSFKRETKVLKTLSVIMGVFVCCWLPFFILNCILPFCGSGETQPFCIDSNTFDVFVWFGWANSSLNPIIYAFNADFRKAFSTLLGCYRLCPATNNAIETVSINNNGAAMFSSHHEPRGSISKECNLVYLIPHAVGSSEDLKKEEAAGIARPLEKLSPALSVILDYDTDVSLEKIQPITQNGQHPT
Sequence of Chromobox protein homolog 1 (Homo sapiens) (P83916 whole entry, looked up): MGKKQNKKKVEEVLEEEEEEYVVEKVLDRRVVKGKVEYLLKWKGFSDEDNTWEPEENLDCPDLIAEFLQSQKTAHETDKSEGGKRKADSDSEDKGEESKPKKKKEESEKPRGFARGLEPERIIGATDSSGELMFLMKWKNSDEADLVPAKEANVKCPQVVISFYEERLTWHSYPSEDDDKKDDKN
Sequence of DNA polymerase III PolC-type (Bacillus subtilis (strain 168)) (P13267 whole entry, looked up): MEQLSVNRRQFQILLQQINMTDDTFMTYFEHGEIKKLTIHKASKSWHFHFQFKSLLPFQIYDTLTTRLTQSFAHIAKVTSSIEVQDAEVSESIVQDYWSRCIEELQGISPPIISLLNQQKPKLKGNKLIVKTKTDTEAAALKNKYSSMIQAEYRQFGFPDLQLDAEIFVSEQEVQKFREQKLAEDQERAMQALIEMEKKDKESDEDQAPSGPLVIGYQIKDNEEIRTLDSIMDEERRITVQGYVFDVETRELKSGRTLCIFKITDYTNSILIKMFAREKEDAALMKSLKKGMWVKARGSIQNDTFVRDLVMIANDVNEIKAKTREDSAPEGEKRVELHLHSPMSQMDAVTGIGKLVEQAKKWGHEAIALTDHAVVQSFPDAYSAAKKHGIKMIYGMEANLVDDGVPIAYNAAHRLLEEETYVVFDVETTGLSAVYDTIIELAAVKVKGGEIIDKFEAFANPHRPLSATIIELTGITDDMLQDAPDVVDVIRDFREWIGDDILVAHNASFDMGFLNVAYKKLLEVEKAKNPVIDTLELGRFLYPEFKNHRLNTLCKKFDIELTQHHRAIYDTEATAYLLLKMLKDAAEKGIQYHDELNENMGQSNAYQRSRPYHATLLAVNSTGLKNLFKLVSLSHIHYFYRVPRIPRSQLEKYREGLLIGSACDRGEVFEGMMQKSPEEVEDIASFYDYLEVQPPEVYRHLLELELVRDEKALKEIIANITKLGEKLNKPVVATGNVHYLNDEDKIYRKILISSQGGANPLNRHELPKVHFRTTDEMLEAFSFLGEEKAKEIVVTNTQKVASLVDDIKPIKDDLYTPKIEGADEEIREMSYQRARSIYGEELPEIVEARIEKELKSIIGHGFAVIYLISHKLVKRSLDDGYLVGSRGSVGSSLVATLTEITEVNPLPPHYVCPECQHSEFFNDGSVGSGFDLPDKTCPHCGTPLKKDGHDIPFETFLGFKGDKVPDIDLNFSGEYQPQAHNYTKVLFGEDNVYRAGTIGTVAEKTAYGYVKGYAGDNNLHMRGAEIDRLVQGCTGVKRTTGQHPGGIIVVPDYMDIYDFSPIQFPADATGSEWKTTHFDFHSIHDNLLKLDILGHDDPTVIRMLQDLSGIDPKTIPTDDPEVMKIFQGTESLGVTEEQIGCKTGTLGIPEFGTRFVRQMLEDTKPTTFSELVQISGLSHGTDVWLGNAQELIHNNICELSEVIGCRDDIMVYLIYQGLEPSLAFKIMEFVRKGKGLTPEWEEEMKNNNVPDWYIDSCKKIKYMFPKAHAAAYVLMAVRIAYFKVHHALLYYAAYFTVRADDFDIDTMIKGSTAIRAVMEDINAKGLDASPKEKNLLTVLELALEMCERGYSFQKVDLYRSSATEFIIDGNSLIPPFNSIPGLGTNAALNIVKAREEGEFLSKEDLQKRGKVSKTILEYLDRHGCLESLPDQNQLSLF
Sequence of Thioredoxin reductase 1, cytoplasmic (Rattus norvegicus) (O89049 whole entry, looked up): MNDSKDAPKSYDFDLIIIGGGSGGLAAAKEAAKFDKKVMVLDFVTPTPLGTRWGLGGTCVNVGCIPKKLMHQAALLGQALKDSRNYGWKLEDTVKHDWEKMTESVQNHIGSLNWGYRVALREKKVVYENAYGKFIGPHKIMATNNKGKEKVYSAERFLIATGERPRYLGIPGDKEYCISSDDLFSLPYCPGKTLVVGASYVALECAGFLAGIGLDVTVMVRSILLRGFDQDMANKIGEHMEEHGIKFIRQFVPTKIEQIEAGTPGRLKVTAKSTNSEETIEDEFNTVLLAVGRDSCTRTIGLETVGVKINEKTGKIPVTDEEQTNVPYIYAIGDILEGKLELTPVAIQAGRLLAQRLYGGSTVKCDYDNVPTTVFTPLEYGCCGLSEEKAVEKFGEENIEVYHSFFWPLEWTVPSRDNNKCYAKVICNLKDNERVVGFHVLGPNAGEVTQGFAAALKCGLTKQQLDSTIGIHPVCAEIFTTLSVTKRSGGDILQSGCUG
Sequence of Flap endonuclease 1 (Homo sapiens) (P39748 whole entry, looked up): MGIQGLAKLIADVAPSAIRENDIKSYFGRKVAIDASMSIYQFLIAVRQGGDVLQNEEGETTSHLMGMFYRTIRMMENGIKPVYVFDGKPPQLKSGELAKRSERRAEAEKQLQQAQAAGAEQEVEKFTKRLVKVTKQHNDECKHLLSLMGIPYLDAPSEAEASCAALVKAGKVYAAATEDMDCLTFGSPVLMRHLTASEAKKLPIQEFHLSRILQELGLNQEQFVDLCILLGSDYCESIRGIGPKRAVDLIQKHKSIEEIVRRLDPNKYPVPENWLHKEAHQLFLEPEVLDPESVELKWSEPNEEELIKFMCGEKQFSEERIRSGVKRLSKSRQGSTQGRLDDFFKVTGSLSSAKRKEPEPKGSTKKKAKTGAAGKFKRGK

CC(C)C[C@H](NC(=O)[C@@H](O)[C@H](N)Cc1ccccc1)C(=O)O
inactive: [1] | [2] | [3] | [6] | [7] | [8] | [9] | [10] | [11] | [12] | [13] | [14] | [15] | [16] | [17]
active: [4] 370 nM | [5] 1040 nM

CCC(C)N(C)C(=O)c1cc2ccccc2c(-c2ccccc2Cl)n1 (configuration not stated)
inactive: [1] | [2] | [3] | [18] | [6] | [7] | [8] | [9] | [10] | [11] | [12] | [13] | [15] | [17]

Nc1nc2ccc(OC(F)(F)F)cc2s1
inactive: [1] | [2] | [18] | [19] | [6] | [7] | [8] | [20] | [9] | [10] | [11] | [12] | [13] | [15]

Cc1cc2c(C(C)C)c(O)c(O)c(C=O)c2c(O)c1-c1c(C)cc2c(C(C)C)c(O)c(O)c(C=O)c2c1O
inactive: [2] | [18] | [10] | [17]

N#Cc1ccc(C(c2ccc(C#N)cc2)n2cncn2)cc1
inactive: [16]

CC(C)NCC(O)COc1ccc(COCCOC(C)C)cc1 (configuration not stated)
inactive: [1] | [2] | [3] | [19] | [4] | [5] | [6] | [7] | [8] | [20] | [10] | [11] | [12] | [13] | [15] | [16] | [17]

O=C(O)COCCN1CCN(C(c2ccccc2)c2ccc(Cl)cc2)CC1 (configuration not stated)
inactive: [2] | [3] | [18] | [6] | [7] | [8] | [20] | [9] | [10] | [13] | [15] | [17]

Oc1ccc(C2CNCCc3c2cc(O)c(O)c3Cl)cc1 (configuration not stated)
active: [9] 6.7 nM
inactive: [2] | [3] | [18] | [6] | [10] | [11] | [12] | [14] | [17]

C[C@]12CCC(=O)C=C1CC[C@@H]1[C@@H]2[C@@H](O)C[C@@]2(C)[C@H]1CC[C@]2(O)C(=O)CO
inactive: [1] | [2] | [18] | [19] | [6] | [7] | [8] | [9] | [10] | [13] | [15]

Nc1ncnc2nc(-c3ccc(N4CCOCC4)nc3)cc(-c3cccc(Br)c3)c12
inactive: [1] | [2] | [18] | [19] | [6] | [10] | [13] | [14] | [15] | [17]

CC(C)(C)NCC(O)c1ccc(O)c(CO)c1 (configuration not stated)
inactive: [1] | [2] | [3] | [19] | [4] | [5] | [6] | [7] | [9] | [10] | [11] | [12] | [13] | [15] | [17]

CCOC(=O)C1=C[C@]2(CC)CCCN3CCc4c(n1c1ccccc41)[C@@H]32
inactive: [1] | [2] | [18] | [19] | [6] | [7] | [8] | [10] | [11] | [12] | [13] | [17]
